The list is a sample of the results.
aSyn 5UTR act: Activators via SNCA 5'UTR binding, MLPCN. alpha-synuclein 5'UTR reporter, activators screen. activity score, % (tested at 7.5 µM), hits read low. 7.1% of 300,000 active. AID 1814, 2009; in the data active = activity score below about -60%
A number is an active result; i = inactive.

SMILES | aSyn 5UTR act
O=C(Nc1cccc(O)c1)c1ccc(Br)cc1 | -181
CCN1CCN(Cc2ccc(NC(=O)c3cc(NC(=O)c4cncc(-c5cccs5)c4)cc(OC)c3)cc2C(F)(F)F)CC1 | i
Oc1ccccc1-c1cc(-c2cccc(F)c2)n[nH]1 | -234
C=CCSc1nnc2nc3[nH]c4c(C)cccc4c3nn12 | -74.6
Cc1ccc(S(=O)(=O)c2nc(S(C)(=O)=O)sc2N2CCOCC2)cc1 | -72
Cc1cccc(NC(=O)CN2C(=O)N/C(=C\c3ccc(N4CCOCC4)cc3)C2=O)c1 | -100
N/C(=N\OC(=O)c1ccc2c(c1)OCO2)c1cccc(Br)c1 | -145.7
CC1(C(=O)N/N=C/c2ccc([N+](=O)[O-])o2)CC1(Br)Br (stereo not drawn) | -96
CC(=O)N(c1nnc(-c2cccc(C)c2)s1)C1CCCC1 | -160
CCCc1cc(NC(=O)CCl)n(-c2ccccc2)n1 | -79
CCCc1nc2oc3c(NCCCN(C)C)ncnc3c2c2c1CCCC2 | i
O=C(Nc1ccccc1)c1ccc(CSc2ccccn2)cc1 | -102
Cc1cc(N2CCN(c3ccc(F)cc3)CC2)nc2cc(O)ccc12 | -66
O=C(Nc1ccc(Nc2ccccc2)cc1)Nc1ccccc1Cl | -227
COc1cc2nc(Nc3ccc(C)c(Cl)c3)nc(N)c2cc1OC | i
Nc1ccc(NC(=O)c2cccc(C(=O)Nc3ccc(N)cc3Cl)c2)c(Cl)c1 | -85
NCCNC(=O)c1c(NC(=O)c2ccccc2)sc2c1CCCC2 | -125
COCOc1ccc(-c2cc(=O)c3c(OCOC)cc(OCOC)cc3o2)cc1 | -125
O=C(Nc1ccccc1F)c1ccc2snnc2c1 | -77.4
C=CCN1C(=O)C(=O)N(Cc2nc3ccccc3s2)C1=O | -118
CC1N(C)c2cc(NC(=O)c3ccco3)ccc2C1(C)C (stereo not drawn) | -81
CC(C)(C)c1ccc(S(=O)(=O)NCC(=O)Nc2ccc(-c3nc4ccccc4s3)cc2)cc1 | -101
COc1ccc(C(=O)Nc2ccc(C)cn2)c(OC)c1 | i
CSc1ccc(/C=C/c2cc(=O)c3ccccc3[nH]2)cc1 | -68.7
COc1cccc(C(=O)Nc2cc3c(cc2C(C)=O)OCCO3)c1 | -72
SMILES | aSyn 5UTR act
O=C(Nc1cccc(Br)c1)c1ccc(OC2CSC2)cc1 | -198.5
Cc1nc2nc(NC(=O)c3ccco3)nn2c(C)c1Cl | -94.5
CC(=O)NC(c1ccco1)c1ccc2cccnc2c1O (stereo not drawn) | i
COCCN(Cc1ccccc1)C(=S)Nc1ccc(Cl)cc1 | i
Cc1ccccc1NC(=O)c1cc2ccccc2o1 | -172
O=C1c2ccccc2-c2c1nc1c([n+]2[O-])CCCC1 | -97
O=C(NC1CCCCCC1)c1ccc(OCC2CCCO2)cc1 (stereo not drawn) | -97
O=C(CCNS(=O)(=O)c1cccs1)N1CCCCCC1 | -102.4
CCOC(=O)c1c(C)nc2sc(C(=O)Nc3ccccc3)c(N)c2c1-c1ccc(OC)cc1 | -191
COc1c(C(=O)NNC(=O)c2ccccc2)csc1Br | -82.4
O=C(Nc1ccccc1)OCCCc1ccccc1 | -119
O=c1cc(-c2cccc(F)c2)[nH]c2ccccc12 | i
COc1ccc(NC(=O)Nc2cccc(Cl)c2Cl)c(OC)n1 | -72
Cc1ccc(C(=O)c2c3ccc([N+](=O)[O-])cc3[n+]([O-])n2CCCN)cc1 | i
C/C(=N\Nc1ccc([N+](=O)[O-])cc1)c1cccc(N)c1 | -199
CCOC(=O)CC(=O)CSc1nc2c(cc1C#N)CCCCC2 | -138
O=Cc1ccccc1OCc1ccc2c(c1)OCO2 | -258
Clc1ccc(Cl)c2sc(N3CCOCC3)nc12 | -66.1
O=C(Nc1ccc2c(c1)OCO2)N1CCN(c2ncccn2)CC1 | -111
Cc1ccc(NC(=O)c2cnccn2)cc1 | -82
Cc1ccc(C(=O)Nc2cccc(-c3ccc(N4CCOCC4)nn3)c2)cc1C | -73
O=[N+]([O-])c1ccc(C2=Nc3cc(Cl)ccc3OC2)cc1 | -149
COC(=O)c1sc(NC(=O)c2ccc(C)o2)nc1C | -203
CC(=O)Nc1cc(-c2nc3ccccc3o2)ccc1Cl | -77
COc1c(O)ccc(/C=C(\C#N)c2nc3ccccc3[nH]2)c1[N+](=O)[O-] | -92
SMILES | aSyn 5UTR act
COc1cccc(Nc2nc(-c3cccc(N4C(=O)c5ccccc5C4=O)c3)cs2)c1 | -62
O=C(CCSc1ccc(Cl)cc1)N1CCN(c2ncccn2)CC1 | -103
Cc1ccc(NC(=O)O/N=C/c2ccc(N(C)C)cc2)cc1 | -71
COC(=O)c1ccc(C2OCC(C)(C)CO2)cc1 | -135.4
O=C(O)c1ccc(/C=N/Nc2ccc(F)cc2F)cc1 | -111
Oc1ccccc1-c1cc(-c2ccc(F)cc2)n[nH]1 | -128
COc1ccccc1-c1nc(-c2ccccn2)no1 | i
Cc1ccc(NC(=O)NCCCc2ccccc2)cc1 | -90
CC1CN(C(=O)Nc2ccc3snnc3c2)c2ccccc21 (stereo not drawn) | -67
Nc1sccc1C(=O)c1ccc(Cl)cc1 | -120
c1ccc(-c2noc(CC3CCCCC3)n2)cc1 | -168.7
NC(=O)C1CCN(c2ncnc3c(-c4ccccc4)nsc23)CC1 | -112.5
COCCNC(=O)C(c1ccncc1)N(C(=O)c1sc(C)nc1C)c1cccc(C)c1 (stereo not drawn) | -90

Bioassay records deposited in PubChem BioAssay by Broad Institute.
